# Results filed as inconclusive are left out. Entries that show only a call come without a potency. Active and inactive are the calls of the source. Unless noted, the call rests on the fitted dose curve; in most records, active means well fitted curve in the direction sought with a large enough effect in the repeat runs; inconclusive means weak or mixed curves; inactive means no such curve, though single readings can be large; an effect the other way counts as inactive or inconclusive.
# Tests used:
# [1] = qHTS assay to identify small molecule agonists of the estrogen receptor alpha (ER-alpha) signaling pathway in the presence of an antagonist - cell viability counter screen (AID 1259386);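 further: cells exposed to compounds for 22 h at 37 °C before the viability read; nearly all actives have a fitted effect of over 30% in size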; further: potency means the concentration at half of the fitted maximal effect
# Method in brief: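 Cytotoxicity was measured in parallel with the ERE-luciferase agonist screen, in the same wells. The cells were VM7Luc4E2, which endogenously express ER-alpha, and treatment was with compounds plus 10.0nM ICI-182,780 for 22hr.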
# [2] = target: Progesterone receptor (Homo sapiens) (UniProt P06401); experiment: qHTS assay to identify small molecule antagonists of the progesterone receptor (PR) signaling pathway (AID 1346795; active means well fitted inhibition curve with a large enough effect in the signal ratio in the repeat runs, not every such curve was filed as active; the % refers to the signal ratio; further: potency means the concentration at half of the fitted maximal effect)
# Sequence of Progesterone receptor (Homo sapiens) (P06401 whole entry, looked up): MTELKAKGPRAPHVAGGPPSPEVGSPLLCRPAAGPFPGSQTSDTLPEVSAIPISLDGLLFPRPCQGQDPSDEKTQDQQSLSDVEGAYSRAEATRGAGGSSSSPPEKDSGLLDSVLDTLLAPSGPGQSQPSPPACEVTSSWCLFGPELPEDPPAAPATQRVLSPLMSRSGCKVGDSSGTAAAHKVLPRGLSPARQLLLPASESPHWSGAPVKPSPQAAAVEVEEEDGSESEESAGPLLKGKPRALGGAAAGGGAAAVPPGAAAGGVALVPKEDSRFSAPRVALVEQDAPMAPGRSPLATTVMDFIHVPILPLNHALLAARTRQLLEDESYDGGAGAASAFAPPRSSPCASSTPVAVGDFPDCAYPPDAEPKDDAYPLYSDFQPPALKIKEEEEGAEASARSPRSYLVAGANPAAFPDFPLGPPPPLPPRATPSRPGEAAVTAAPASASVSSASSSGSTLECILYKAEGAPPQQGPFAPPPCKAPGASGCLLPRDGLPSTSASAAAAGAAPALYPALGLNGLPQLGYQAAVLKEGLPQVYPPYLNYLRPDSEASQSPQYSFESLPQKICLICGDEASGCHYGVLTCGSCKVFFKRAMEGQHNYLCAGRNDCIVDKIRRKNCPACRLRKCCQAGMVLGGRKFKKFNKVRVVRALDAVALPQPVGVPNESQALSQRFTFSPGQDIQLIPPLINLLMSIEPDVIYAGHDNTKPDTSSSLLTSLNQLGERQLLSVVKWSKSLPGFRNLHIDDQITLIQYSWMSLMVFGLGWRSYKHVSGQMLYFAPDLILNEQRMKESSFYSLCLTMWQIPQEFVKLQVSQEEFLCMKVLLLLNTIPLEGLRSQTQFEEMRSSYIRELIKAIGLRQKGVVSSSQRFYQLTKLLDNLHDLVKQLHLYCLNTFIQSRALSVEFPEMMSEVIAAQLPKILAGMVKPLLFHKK
# Method in brief: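 HEK293T PR-UAS-bla reporter cells in charcoal-stripped serum (2%) received compound after a 6 hr settling period, followed by R5020 agonist at 1 nM final; 16 hr incubation preceded the FRET substrate step and fluorescence measurement.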
# [3] = qHTS assay to identify small molecule agonists of the progesterone receptor (PR) signaling pathway - cell viability counter screen (AID 1346799; calls by dose curve; further: nearly all actives have a fitted effect of over 45% in size; further: potency means the concentration at half of the fitted maximal effect)
# Method in brief: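 Counter screen for cytotoxicity: compound-treated PR-UAS-bla HEK293T cells (16 hr, 37C, 5% CO2) were assayed with CellTiter-Glo, luminescence measured after 30 min at room temperature.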
# [4] = qHTS assay to identify small molecule antagonists of the TGF-beta/Smad signaling pathway - cell viability counter screen (AID 1346824); further: nearly all actives have a fitted effect of over 50% in size; further: potency means the concentration at half of the fitted maximal effect
# Method in brief: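 Cytotoxicity counter-screen run in the same wells as the beta-lactamase Smad reporter read: CellTiter-Glo luminescence after 30 min at room temperature. HEK 293T SBE-bla cells had 5 hr compound exposure at 37 C with TGF-beta1 (0.25 ng/mL stock).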
# [5] = qHTS assay to identify small molecule agonists of the TGF-beta/Smad signaling pathway - cell viability counter screen (AID 1346829); further: nearly all actives have a fitted effect of over 45% in size; further: potency means the concentration at half of the fitted maximal effect
# Method in brief: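 Luminescence from CellTiter-Glo, read after a 30 min room-temperature incubation, gives cell viability of SBE-bla HEK 293T cells treated 5 hr with compounds at 37 C.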
# [6] = qHTS assay to identify small molecule agonists of the TGF-beta/Smad signaling pathway (AID 1346859; active means well fitted activation curve with a large enough effect in the signal ratio in the repeat runs, not every such curve was filed as active; the % refers to the signal ratio; further: series mostly up to about 77 µM)
# Method in brief: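 Smad-responsive beta-lactamase reporter cells (HEK 293T) received compounds from DMSO stocks after overnight attachment, were incubated 5 hr, then treated 2 hr with FRET substrate before dual-emission fluorescence measurement (405 nm excitation).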
# [7] = qHTS assay to identify small molecule antagonists of the progesterone receptor (PR) signaling pathway - cell viability counter screen (AID 1346798); further: nearly all actives have a fitted effect of over 50% in size; further: potency means the concentration at half of the fitted maximal effect
# Method in brief: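 Same-well multiplex: after 16 hr at 37C with compound and R5020 stimulation, HEK293T cells carrying a UAS-bla reporter received LiveBLAzer substrate (2 hr RT), then CellTiter-Glo (30 min RT) for luminescent viability.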
# [8] = target: Thyrotropin-releasing hormone receptor (Homo sapiens) (UniProt P34981); experiment: qHTS assay to identify small molecule antagonists of the thyrotropin-releasing hormone receptor (TRHR) signaling pathway (AID 1346877; active means well fitted inhibition curve with a large enough effect in the repeat runs, not every such curve was filed as active; further: potency means the concentration at half of the fitted maximal effect)
# Sequence of Thyrotropin-releasing hormone receptor (Homo sapiens) (P34981 whole entry, looked up): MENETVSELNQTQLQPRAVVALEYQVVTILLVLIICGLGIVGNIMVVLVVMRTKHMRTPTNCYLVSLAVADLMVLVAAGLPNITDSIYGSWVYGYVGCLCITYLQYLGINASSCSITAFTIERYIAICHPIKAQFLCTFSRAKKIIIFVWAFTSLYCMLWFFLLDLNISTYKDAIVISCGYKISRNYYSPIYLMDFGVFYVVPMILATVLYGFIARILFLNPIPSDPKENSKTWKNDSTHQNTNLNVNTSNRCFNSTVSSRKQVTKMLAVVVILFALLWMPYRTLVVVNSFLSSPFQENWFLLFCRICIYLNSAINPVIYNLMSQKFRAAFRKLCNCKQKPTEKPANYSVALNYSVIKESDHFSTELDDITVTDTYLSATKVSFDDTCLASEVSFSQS
# Method in brief: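 Antagonism is measured as suppression of the calcium response to 1 nM TRH in TRHR-HEK293 cells that have been dye-loaded for 2 h at 37 °C after overnight plating. Each compound is tested at 15 concentrations in triplicate.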
# [9] = target: Thyrotropin-releasing hormone receptor (Homo sapiens) (UniProt P34981); experiment: qHTS assay to identify small molecule agonists of the thyrotropin-releasing hormone receptor (TRHR) signaling pathway (AID 1346891; calls by dose curve; further: potency means the concentration at half of the fitted maximal effect;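 on activation: HEK293 cells expressing TRHR with calcium dye readout; series mostly up to about 58 µM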)
# Method in brief: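 Agonist-mode calcium mobilisation screen: TRHR-transfected HEK293 cells cultured overnight (18 h), dye-loaded for 2 h at 37 °C, exposed to compounds, and monitored by fluorescence for 3 min.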
Structure (SMILES),Potency [1],Potency [2],Potency [3],Potency [4],Potency [5],outcome [6],Potency [7],Potency [8],Potency [9]
CCOC(=O)CCN(SN(C)C(=O)Oc1cccc2c1OC(C)(C)C2)C(C)C,inactive,inactive,inactive,inactive,inactive,inactive,–,–,–
CCCCC(CC)COC(=O)OOC(C)(C)C (centres undefined),inactive,inactive,inactive,inactive,inactive,inactive,inactive,inactive,inactive
CCC[CH2][Sn]([CH2]CCC)([CH2]CCC)[CH2]CCC,17.2 µM (active),24.3 µM (active),–,38.9 µM (active),38.9 µM (active),–,43.3 µM (active),inactive,inactive
CNC(=O)Oc1cc(C)cc(C(C)C)c1,inactive,inactive,–,inactive,inactive,inactive,–,inactive,inactive
CNC(=O)/C=C(\C)OP(=O)(OC)OC,inactive,inactive,inactive,inactive,inactive,inactive,inactive,inactive,inactive
CCn1cc[n+](C)c1 (tested in a mixture with another compound),inactive,inactive,inactive,inactive,inactive,inactive,–,–,–
O=c1[nH]c(Cl)c(Cl)cc1Cl,inactive,inactive,–,inactive,inactive,–,–,inactive,inactive
CC(C)=CC1C(C(=O)OC(C#N)c2cccc(Oc3ccccc3)c2)C1(C)C (centres undefined),inactive,–,inactive,inactive,inactive,inactive,inactive,inactive,inactive
CCC(OC(C)=O)C(CC(C)NC)(c1ccccc1)c1ccccc1 (centres undefined),inactive,54.9 µM (active),–,–,inactive,inactive,54.9 µM (active),inactive,inactive
CC#C[C@]1(O)CC[C@H]2[C@@H]3C[C@H](C)C4=CC(=O)CC[C@]4(C)[C@H]3CC[C@@]21C,inactive,inactive,–,inactive,inactive,inactive,–,inactive,inactive
CCCCCCC[CH2][Sn]([Cl])([Cl])[CH2]CCCCCCC,inactive,–,–,inactive,inactive,inactive,–,inactive,inactive
O=[N+]([O-])c1cc(C(F)(F)F)c(Cl)c([N+](=O)[O-])c1Nc1ncc(C(F)(F)F)cc1Cl,30.6 µM (active),–,27.3 µM (active),30.9 µM (active),43.6 µM (active),–,24.3 µM (active),15.1 µM (active),inactive
CC(C)[C@@H](Nc1ccc(C(F)(F)F)cc1Cl)C(=O)OC(C#N)c1cccc(Oc2ccccc2)c1 (some centres undefined),inactive,–,–,–,–,inactive,inactive,–,–
Nc1ccc(N=Nc2ccccc2)cc1,30.6 µM (active),–,–,inactive,inactive,inactive,–,inactive,inactive
Cc1ccn2nc(S(=O)(=O)Nc3c(F)cccc3F)nc2n1,inactive,–,inactive,inactive,inactive,inactive,–,inactive,inactive
Brc1ccc(Oc2ccc(Br)cc2Br)c(Br)c1,inactive,–,–,inactive,–,inactive,inactive,inactive,inactive
CC(Cc1ccccc1)N(C)Cc1ccco1 (centres undefined),inactive,–,–,inactive,inactive,inactive,inactive,inactive,inactive
C=CC(=O)[O][Sn]([CH2]CCC)([CH2]CCC)[CH2]CCC,10.9 µM (active),–,–,2.45 µM (active),–,–,4.33 µM (active),13.5 µM (active),17.4 µM (active)
CN(C)c1ccc(N)cc1,53.2 µM (active),–,–,inactive,–,inactive,inactive,inactive,inactive
COc1c2c(cc3c1OCO3)CCN(C)C2,inactive,–,inactive,inactive,–,inactive,inactive,inactive,inactive
CCN(CC)CCN1C(=O)CN=C(c2ccccc2F)c2cc(Cl)ccc21,inactive,–,–,inactive,inactive,inactive,inactive,inactive,inactive
CCN(CC)Cc1nccn1-c1ccc([N+](=O)[O-])cc1C(=O)c1ccccc1Cl,inactive,–,–,inactive,inactive,inactive,–,inactive,inactive
[O-][Cl+3]([O-])([O-])O,inactive,–,inactive,inactive,inactive,inactive,–,inactive,inactive
Oc1cccc(Cl)c1Cl,inactive,–,–,inactive,inactive,inactive,–,inactive,inactive
CC(=O)[O][Pb]([c]1ccccc1)([c]1ccccc1)[c]1ccccc1,19.3 µM (active),–,–,4.9 µM (active),4.36 µM (active),–,4.33 µM (active),–,–
Clc1ccc(C(Cl)(Cl)Cl)cc1Cl,inactive,–,inactive,inactive,inactive,inactive,–,inactive,inactive

# Source: PubChem BioAssay (Tox21)
